Active and inactive are the calls of the source.
How the values were obtained:
[1] = test system: Wnt5a (protein binding on small-molecule microarray); assay: small molecules binding Wnt5a protein – biophysical, small-molecule microarray, 635/667 nm fluorescence, primary screen (AID 1142); conditions: 635 nm fluorescence, higher = more signal;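 also: fluorescence read at 667 nm with signal to noise per printed feature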
[2] = ATP-based viability of Huh7 replicon cells – cell-based, CellTiter-Glo luminescence, basal, 48 h, cytotoxicity control for HCV replication inhibitor project, primary screen (AID 1143); conditions: higher = more signal, called active from +8 up or from −8 down;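 also: Huh7 hepatoma cells carrying a hepatitis C replication reporter with no stimulus; test concentration not given here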
[3] = basal CRE-LacZ reporter activity in PC12 – cell-based, unstimulated, primary screen (AID 1145); conditions: no forskolin, luminescence, 4.5 h, higher = more signal, called active from +8 up or from −8 down
[4] = forskolin-driven CRE-LacZ activity in PC12 – cell-based, CRE-LacZ reporter, forskolin-stimulated, primary screen (AID 1146); conditions: luminescence, 4.5 h, higher = more signal, called active from +8 up or from −8 down;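 also: PC12 cells with 6xCRE LacZ reporter stimulated by forskolin 10 µM; beta-galactosidase reporter signal reflecting CREB driven transcription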
[5] = biological target: Streptavidin (Streptomyces avidinii) (UniProt P22629); assay: compounds binding control protein streptavidin – biophysical, small-molecule microarray, 635/667 nm fluorescence, artefact control for SMM compound annotation, primary screen (AID 1147); conditions: higher = more signal;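 also: signal reflects streptavidin binding to arrayed compounds as a control protein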
[6] = probe aInhba binding on compound microarray – biochemical, small-molecule microarray, 635/667 nm fluorescence, primary screen (AID 1148); conditions: higher = more signal;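 also: score merges 667nm spot fluorescence with signal-to-noise for antibody binding to printed compounds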
[7] = biological target: Torsin-1A (Homo sapiens) (UniProt O14656); assay: TOR1A wild-type binding on microarray – cell lysate, small-molecule microarray, lysate, 635/667 nm, primary screen (AID 1149); conditions: COS7 hTOR1A-WT lysate, 635 nm fluorescence, higher = more signal
[8] = biological target: Torsin-1A (Homo sapiens) (UniProt O14656); assay: torsin A mutant lysate binding on microarrays – cell lysate, small-molecule microarray, COS7 lysate, 635/667 nm fluorescence, primary screen (AID 1150); conditions: COS7 hTOR1A mutant lysate, 635 nm fluorescence, higher = more signal;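 also: score pools 667 nm emission and signal to noise measuring lysate protein binding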
[9] = test system: Sonic hedgehog protein (Shh); assay: Sonic hedgehog microarray binding compounds – biochemical, small-molecule microarray, 635/667 nm fluorescence, primary screen (AID 1151); conditions: 635 nm fluorescence, higher = more signal;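 also: Shh protein binding to compounds spotted on small-molecule microarray slides; score combines spot fluorescence intensity with signal-to-noise across triplicate slides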
[10] = optical density shifts of acrAB sulA E. coli – strain DRC41, OD650, 48 h, E. coli filamentation inducer project, primary screen (AID 1152); conditions: higher = more signal, called active from +8 up or from −8 down;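 also: E. coli MC1000 strain DRC41 lacking acrAB efflux pump and sulA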
[11] = probe aLefty1 binding on compound microarray – biochemical, small-molecule microarray, 635/667 nm fluorescence, primary screen (AID 1153); conditions: higher = more signal;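 also: score merges spot fluorescence with signal-to-noise ratio from the scanned slide images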
[12] = plasmodial surface anion channel blockers, osmotic lysis – cell-based, P. falciparum Indochina, OD700, 1 h, primary screen (AID 1154); conditions: P. falciparum Indochina infected RBC osmotic lysis, higher = more signal, called active from +8 up or from −8 down
[13] = plasmodial surface anion channel blockers, osmotic lysis – cell-based, P. falciparum Indochina, OD700, 2 h, primary screen (AID 1155);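 also: lysis reports solute entry through the parasite surface anion channel PSAC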; conditions: P. falciparum Indochina infected erythrocytes, higher = more signal, called active from +8 up or from −8 down
[14] = changes in parasitized red cell lysis, either direction – P. falciparum Indochina, OD700, 3 h, PSAC antagonist project, primary screen (AID 1156); conditions: P. falciparum-infected erythrocytes, osmotic lysis, higher = more signal, called active from +8 up or from −8 down
[15] = plasmodial surface anion channel blockers, osmotic lysis – cell-based, P. falciparum Indochina, OD700, 18 h, primary screen (AID 1157); conditions: P. falciparum Indochina infected erythrocytes, osmotic lysis OD700, 18 h; higher = more signal, called active from +8 up or from −8 down
[16] = S6 kinase pathway phospho-S6 level changes – cell-based, A549, cytoblot, luminescence, serum-stimulated, primary screen (AID 1158); conditions: 5 h, higher = more signal;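 also: serum-stimulated A549 lung adenocarcinoma cells; signal is phosphorylated S6 detected by cytoblot immunostaining with HRP secondary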
[17] = biological target: NADPH oxidase 2 (Homo sapiens) (UniProt P04839); assay: compounds shifting NOX2 Amplex Red fluorescence – cell-based, HEK293-NOX2, PMA-stimulated, NOX inhibitor project, primary screen (AID 1159); conditions: 45 min, higher = more signal, called active from +8 up or from −8 down; also: test concentration not given here
[18] = biological target: NADPH oxidase 4 (Homo sapiens) (UniProt Q9NPH5); assay: compounds shifting NOX4 Amplex Red fluorescence – cell-based, HEK293-NOX4, tetracycline-induced, NOX inhibitor project, primary screen (AID 1160); conditions: HEK293-NOX4, Amplex Red H2O2 fluorescence, 45 min; higher = more signal, called active from +8 up or from −8 down
[19] = biological target: NADPH oxidase 5 (Homo sapiens) (UniProt Q96PH1); assay: compounds shifting NOX5 Amplex Red fluorescence – cell-based, HEK293-NOX5, NOX inhibitor project, primary screen (AID 1161); conditions: HEK293-NOX5, ionomycin, 45 min, higher = more signal
Chain of NADPH oxidase 5 (Homo sapiens) (Q96PH1 whole entry, looked up): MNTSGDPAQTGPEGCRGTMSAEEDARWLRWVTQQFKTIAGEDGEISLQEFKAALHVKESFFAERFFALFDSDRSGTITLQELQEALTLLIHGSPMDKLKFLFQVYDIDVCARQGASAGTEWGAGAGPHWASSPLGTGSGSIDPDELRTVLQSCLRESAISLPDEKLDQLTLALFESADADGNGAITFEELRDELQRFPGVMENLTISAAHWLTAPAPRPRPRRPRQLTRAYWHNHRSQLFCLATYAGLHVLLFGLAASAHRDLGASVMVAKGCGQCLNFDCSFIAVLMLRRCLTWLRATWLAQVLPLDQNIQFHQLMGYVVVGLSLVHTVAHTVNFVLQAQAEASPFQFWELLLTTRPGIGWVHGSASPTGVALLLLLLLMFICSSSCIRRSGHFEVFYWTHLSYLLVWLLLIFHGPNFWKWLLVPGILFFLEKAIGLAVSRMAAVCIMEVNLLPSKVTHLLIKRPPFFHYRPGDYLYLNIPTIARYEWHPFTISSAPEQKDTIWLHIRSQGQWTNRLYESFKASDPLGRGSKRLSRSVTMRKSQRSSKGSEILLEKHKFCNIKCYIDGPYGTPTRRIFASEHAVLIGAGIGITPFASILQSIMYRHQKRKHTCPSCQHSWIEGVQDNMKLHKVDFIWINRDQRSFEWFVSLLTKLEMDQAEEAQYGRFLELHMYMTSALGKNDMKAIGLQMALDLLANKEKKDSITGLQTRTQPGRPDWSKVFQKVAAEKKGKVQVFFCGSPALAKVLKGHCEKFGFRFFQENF

Chain of NADPH oxidase 2 (Homo sapiens) (P04839 whole entry, looked up): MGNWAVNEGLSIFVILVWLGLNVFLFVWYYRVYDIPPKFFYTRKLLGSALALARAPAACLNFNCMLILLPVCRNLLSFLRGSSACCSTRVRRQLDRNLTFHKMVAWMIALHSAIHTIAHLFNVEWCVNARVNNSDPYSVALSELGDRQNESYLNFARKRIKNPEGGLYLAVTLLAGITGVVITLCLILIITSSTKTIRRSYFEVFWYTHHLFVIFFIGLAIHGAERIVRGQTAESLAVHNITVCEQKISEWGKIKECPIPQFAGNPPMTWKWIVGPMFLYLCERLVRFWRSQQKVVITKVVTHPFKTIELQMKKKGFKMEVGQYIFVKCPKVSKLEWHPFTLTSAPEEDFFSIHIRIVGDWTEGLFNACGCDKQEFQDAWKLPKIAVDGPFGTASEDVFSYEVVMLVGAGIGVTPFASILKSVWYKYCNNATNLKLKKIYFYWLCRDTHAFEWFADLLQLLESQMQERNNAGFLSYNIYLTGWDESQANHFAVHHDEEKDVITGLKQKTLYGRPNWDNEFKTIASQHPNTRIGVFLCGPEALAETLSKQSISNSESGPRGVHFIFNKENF
Chain of NADPH oxidase 4 (Homo sapiens) (Q9NPH5 whole entry, looked up): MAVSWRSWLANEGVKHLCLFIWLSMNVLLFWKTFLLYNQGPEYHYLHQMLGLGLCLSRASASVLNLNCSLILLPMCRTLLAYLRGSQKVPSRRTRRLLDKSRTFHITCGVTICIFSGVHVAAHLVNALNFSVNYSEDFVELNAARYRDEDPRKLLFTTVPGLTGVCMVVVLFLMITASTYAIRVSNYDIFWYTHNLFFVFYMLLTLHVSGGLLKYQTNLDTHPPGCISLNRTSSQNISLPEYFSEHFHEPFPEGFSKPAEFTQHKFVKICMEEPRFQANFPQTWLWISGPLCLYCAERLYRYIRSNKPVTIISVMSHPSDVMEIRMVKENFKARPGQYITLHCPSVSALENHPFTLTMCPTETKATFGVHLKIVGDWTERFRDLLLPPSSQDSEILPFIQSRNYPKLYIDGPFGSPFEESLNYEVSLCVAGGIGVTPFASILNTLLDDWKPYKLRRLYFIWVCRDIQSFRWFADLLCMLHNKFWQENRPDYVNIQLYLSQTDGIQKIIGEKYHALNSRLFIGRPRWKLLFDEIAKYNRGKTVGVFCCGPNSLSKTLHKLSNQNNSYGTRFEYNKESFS
Chain of Torsin-1A (Homo sapiens) (O14656 whole entry, looked up): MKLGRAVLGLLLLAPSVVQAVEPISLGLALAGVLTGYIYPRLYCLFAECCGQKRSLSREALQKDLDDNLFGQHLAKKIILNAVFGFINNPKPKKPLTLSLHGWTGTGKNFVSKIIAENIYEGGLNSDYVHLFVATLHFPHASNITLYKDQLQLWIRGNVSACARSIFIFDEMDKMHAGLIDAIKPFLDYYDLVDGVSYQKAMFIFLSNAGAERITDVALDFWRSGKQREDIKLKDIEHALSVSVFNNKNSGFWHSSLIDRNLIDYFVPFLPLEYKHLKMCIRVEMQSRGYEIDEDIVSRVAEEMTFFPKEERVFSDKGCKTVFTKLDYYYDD
Chain of Streptavidin (Streptomyces avidinii) (P22629 whole entry, looked up): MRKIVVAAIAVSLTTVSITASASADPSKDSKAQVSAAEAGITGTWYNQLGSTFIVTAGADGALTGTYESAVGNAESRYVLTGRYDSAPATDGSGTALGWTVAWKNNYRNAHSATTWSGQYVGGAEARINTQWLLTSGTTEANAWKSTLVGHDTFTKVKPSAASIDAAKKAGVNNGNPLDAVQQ

Structure (SMILES)	composite z-score [1]	z-score [2]	z-score [3]	z-score [4]	composite z-score [5]	composite z-score [6]	composite z-score [7]	composite z-score [8]	composite z-score [9]	z-score [10]	composite z-score [11]	z-score [12]	z-score [13]	z-score [14]	z-score [15]	z-score [16]	z-score [17]	z-score [18]	z-score [19]
O=C(NCc1ccccc1)[C@@]1(CCS(=O)(=O)c2ccccc2)COC(c2ccc(OCCCO)cc2)=N1	0.23	-3.07 (inactive)	-0.137 (inactive)	-2.67 (inactive)	2	0.281	0.911	0.576	0.331	2.13 (inactive)	0.715	30.4 (active)	25.8 (active)	3.7 (inactive)	5.53 (inactive)	2.54	-2.26 (inactive)	-0.0883 (inactive)	-2.24
CCOC(=O)[C@H]1C/C=C/C[C@H](C(=O)OCC)C(=O)O[C@H]2[C@@H](OC)O[C@H](CO)[C@@H](OC(=O)Nc3ccc(Br)cc3)[C@@H]2OC1=O	0.172	-6.64 (inactive)	-0.614 (inactive)	-1.23 (inactive)	0.521	-0.121	0.164	-0.2	0.69	2.32 (inactive)	0.0606	5.41 (inactive)	1.8 (inactive)	-3.28 (inactive)	0.412 (inactive)	1.5	-0.611 (inactive)	-0.759 (inactive)	1.63
COCCOC(=O)N1C(=O)[C@@]2(c3cc(C#CCNC(N)=O)ccc31)[C@H](c1ccc(OCCO)cc1)N1[C@H](c3ccccc3)[C@H](c3ccccc3)OC(=O)[C@H]1[C@@H]2C(=O)N1CCCCCCC1	0.148	-2.36 (inactive)	-0.0566 (inactive)	-1.91 (inactive)	0.34	0.325	0.0499	0.576	0.932	1.92 (inactive)	1.16	1.96 (inactive)	0.568 (inactive)	0.465 (inactive)	-0.737 (inactive)	1.01	2.38 (inactive)	1.22 (inactive)	0.765
O=C1O[C@@H](c2ccccc2)[C@@H](c2ccccc2)N2[C@@H](c3ccc(O)cc3)[C@]3(C(=O)Nc4ccccc43)[C@@H](C(=O)N3CCN(c4ncccn4)CC3)[C@H]12	-0.0063	-5 (inactive)	-0.815 (inactive)	-0.245 (inactive)	-0.6	-0.178	0.828	0.232	-0.0193	3.11 (inactive)	-0.263	2.76 (inactive)	-0.363 (inactive)	0.541 (inactive)	-1.54 (inactive)	2.51	0.142 (inactive)	-0.0244 (inactive)	1.51
CCN1C(C)=C(C(=O)OC)[C@@H](c2ccccc2)N2C(=O)[C@@]3(C(=O)OC)O[C@@]12[C@@H]1C(=O)N(C)C(=O)[C@@H]13	0.601	-0.674 (inactive)	0.922 (inactive)	-1.21 (inactive)	0.233	-0.157	0.587	0.368	0.971	-0.871 (inactive)	-0.0954	0.339 (inactive)	-1.13 (inactive)	0.0125 (inactive)	-1.65 (inactive)	0.629	1.52 (inactive)	-1.65 (inactive)	-0.267
COc1cc2c(cc1OC)CN(C(=O)[C@@H]1[C@H]3C(=O)O[C@H](c4ccccc4)[C@H](c4ccccc4)N3[C@H](c3ccccc3OCCO)[C@@]13C(=O)Nc1ccccc13)CC2	0.406	-2.96 (inactive)	0.769 (inactive)	-1.31 (inactive)	0.0797	0.387	0.497	0.701	0.554	1.47 (inactive)	0.551	8.6 (active)	3.56 (inactive)	-0.0442 (inactive)	2.22 (inactive)	0.206	1.67 (inactive)	1.02 (inactive)	0.901
C=CC[C@]1(C(N)=O)N=C(c2ccc(OCCCO)cc2)O[C@H]1c1ccccc1CN=[N+]=[N-]	0.151	-4.28 (inactive)	1.54 (inactive)	-1.31 (inactive)	1.42	-0.0093	1.69	0.96	-0.373	2.19 (inactive)	-0.007	23.9 (active)	6.58 (inactive)	-0.294 (inactive)	0.837 (inactive)	1.73	-2.02 (inactive)	-0.202 (inactive)	0.568
C[C@]1(C(=O)NCc2ccccc2)c2ccccc2C(=O)N(Cc2cc(C(F)(F)F)cc(C(F)(F)F)c2)[C@H]1c1ccc(CO)cc1	0.944	-5.26 (inactive)	-0.735 (inactive)	-1.41 (inactive)	0.157	0.447	0.462	0.334	1.51	2.32 (inactive)	0.364	6.25 (inactive)	1.11 (inactive)	0.709 (inactive)	0.448 (inactive)	3.92	-1.35 (inactive)	-1.03 (inactive)	-1
C[C@@H]1CC[C@H]2C(=O)N3CCC[C@H]3C(=O)N2[C@H]1c1ccc(Br)cc1	0.12	-0.184 (inactive)	1.1 (inactive)	-0.0739 (inactive)	1.98	-0.0986	0.529	0.492	-0.0312	1.29 (inactive)	-0.218	0.338 (inactive)	-0.0391 (inactive)	0.363 (inactive)	0.444 (inactive)	0.349	0.607 (inactive)	0.296 (inactive)	0.764
C=CC[C@@]1(C(=O)N2CCOCC2)N=C(c2ccc(OCCCO)cc2)O[C@@H]1c1ccccc1	-0.0454	-1.33 (inactive)	0.437 (inactive)	-0.354 (inactive)	-0.0392	-0.151	0.0827	1.2	-0.571	1.24 (inactive)	-0.269	20.8 (active)	4.03 (inactive)	2.25 (inactive)	1.11 (inactive)	-0.115	-1.04 (inactive)	0.471 (inactive)	-1
CC(C)N1CC=CC23O[C@@H]4/C=C\CCCOC(=O)C4[C@H]2C(=O)N(CCCCCO)[C@@H]3C1=O (stereo partly drawn)	-0.22	-0.143 (inactive)	0.0564 (inactive)	0.392 (inactive)	-1.52	-0.244	1.5	1.58	-0.641	1.57 (inactive)	-0.285	-0.455 (inactive)	0.0907 (inactive)	0.658 (inactive)	-0.258 (inactive)	0.946	0.845 (inactive)	-0.00488 (inactive)	1.7
O=C1O[C@@H](c2ccccc2)[C@@H](c2ccccc2)N2[C@@H](c3ccccc3OCCO)[C@]3(C(=O)Nc4ccc(C#CC5=CCCCC5)cc43)[C@@H](C(=O)O)[C@H]12	0.26	-4.37 (inactive)	0.245 (inactive)	13.7 (active)	0.841	-0.0006	0.13	0.261	0.195	1.72 (inactive)	0.19	-1.69 (inactive)	-2.47 (inactive)	-13.4 (active)	-2.89 (inactive)	0.661	2.26 (inactive)	-2.11 (inactive)	-2.75
CCN1C(C)=C(C(=O)OC)[C@@H](c2ccccc2)N2C(=O)[C@@]3(C(=O)OC)O[C@@]12[C@@H]1C(=O)CCC[C@@H]13	0.365	-0.419 (inactive)	0.462 (inactive)	-0.51 (inactive)	-0.213	0.115	0.385	0.353	2.02	-0.128 (inactive)	-0.0518	0.732 (inactive)	-0.69 (inactive)	1.56 (inactive)	-1.11 (inactive)	0.641	0.715 (inactive)	1.11 (inactive)	0.25
COCCOC(=O)N1C(=O)[C@@]2(c3cc(C#CC4(O)CCCCCC4)ccc31)[C@H](C(=O)N1CCCCCCC1)[C@H]1C(=O)O[C@H](c3ccccc3)[C@H](c3ccccc3)N1[C@@H]2c1ccc(O)cc1	0.464	-4.34 (inactive)	-0.211 (inactive)	-1.68 (inactive)	1.16	1.01	1.27	0.889	1.68	1.13 (inactive)	2.25	0.908 (inactive)	0.128 (inactive)	-0.373 (inactive)	-0.763 (inactive)	1.49	1.5 (inactive)	0.372 (inactive)	2.35
O=C(O)[C@@H]1Cc2c([nH]c3ccccc23)[C@@H](c2ccccc2)N1	0.019	-0.691 (inactive)	0.109 (inactive)	-1.69 (inactive)	0.29	-0.164	0.589	0.409	0.371	0.327 (inactive)	-0.202	0.864 (inactive)	0.71 (inactive)	1.46 (inactive)	0.152 (inactive)	-0.344	1.04 (inactive)	-0.429 (inactive)	-0.614
COCCOC(=O)N1C(=O)[C@@]2(c3ccccc31)[C@H](C(=O)N1CCc3cc(OC)c(OC)cc3C1)[C@H]1C(=O)O[C@H](c3ccccc3)[C@H](c3ccccc3)N1[C@@H]2c1ccccc1OCCO	0.0374	-3.27 (inactive)	-0.183 (inactive)	-1.12 (inactive)	0.686	0.0228	0.435	0.243	1.38	2.1 (inactive)	0.391	8.34 (active)	1.35 (inactive)	1.38 (inactive)	0.123 (inactive)	2.25	2.12 (inactive)	1.46 (inactive)	0.00739
COc1cccc([C@@H]2[C@@H](C)CC[C@H]3C(=O)N(C)[C@@H](C(C)C)C(=O)N23)c1	0.0537	-0.205 (inactive)	2.9 (inactive)	-0.762 (inactive)	0.398	-0.0523	0.798	0.101	0.39	1.1 (inactive)	-0.193	-0.147 (inactive)	0.651 (inactive)	-0.355 (inactive)	-0.0201 (inactive)	0.423	0.226 (inactive)	0.0929 (inactive)	0.265
